Bioassay records: PubChem, National Center for Advancing Translational Sciences (NCATS)
Many of the other results were omitted from the sample, so hits are more common in it than they were.
Methyltransferases: Primary Screen for Target Class Profiling of Small Molecule Inhibitors of Methyltransferases | actives 3.9% (n = 25,000) | calls only at 40 µM | purified enzyme, MTase-Glo SAH luminescence; active compounds read low; call rule not given here
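Each enzyme was reacted with SAM and its substrate, with compounds tested once at 40 uM; SAH formed was read by MTase-Glo luminescence.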
Active calls of the source: *; i = inactive; + = active, no number; ! = not active in a repeat. On the % scale 0 is the no-effect control and ±100 the full control effect.

SMILES	Methyltransferases
Nc1nc(Nc2ccc3c(c2)CCC(N2CCCC2)CC3)nn1-c1cc2c(nn1)-c1ccccc1CCC2 (stereo not drawn)	+
CC(=O)Nc1c2n(c3ccccc13)CC(C)(C(=O)NC1CCCC1)N(C1CCCC1)C2=O (stereo not drawn)	i
O=C(C1CC1)N1CCc2cc(Br)c(S(=O)(=O)NCCN3CCN(c4ccccc4F)CC3)cc21	i
CCCN1C(=O)c2cc3ccc(OC)cc3n2CC1(C)C(=O)NC1CCCCCC1 (stereo not drawn)	i
CCOc1ccc(CCN2C(=O)c3cc(C(=O)OC)nn3CC2(C)C(=O)NC2CCC(C)CC2)cc1 (stereo not drawn)	i
Cc1ccc([C@@H]2CN(C(=O)c3c(-c4ccccc4)noc3C)C[C@H]2N(C)C)cc1	i
OCCN1CCN(c2ccc(-c3nc(-c4cccc(C(F)(F)F)c4)no3)cn2)CC1	i
CCN1CCC(n2cc(CNc3cc(Cl)c4ncc(C#N)c(Nc5ccc(F)c(Cl)c5)c4c3)nn2)CC1	+
CC(C)CCn1c(=O)c2ccc(C(=O)NC3CCCCC3)cc2n2c(=O)n(Cc3ccccc3F)nc12	i
N#Cc1ccc(N2N=C3c4ccc(C(=O)O)cc4CC[C@@H]3[C@@H]2C2CCCC2)cc1Cl	+
Cc1cccc(CN2C(=O)c3ccc(-c4ccco4)n3CC2(C)C(=O)NC2CCCCC2)c1 (stereo not drawn)	i
O=C(CCn1ccc2cc(S(=O)(=O)N3CCCCC3)ccc21)NCCc1ccco1	i
CC(C)C(=O)N1CCC2(CCC(=O)N(CC3CC3)CC2)CC1	i
COc1ccc(CCc2nc3c(C)c(-c4c(C)noc4C)c(C)cc3n2CCN2CCOCC2)cc1	+!
O=C1c2c(O[C@@H]3O[C@H](CO)[C@@H](O)[C@H](O)[C@H]3O)cc(O)cc2OC1(O)Cc1ccc(O)cc1 (stereo partly drawn)	i
CCc1ccc(S(=O)(=O)N2CCC(C3CCN(C(C)=O)CC3)C2)cc1 (stereo not drawn)	i
O=C(Cc1c[nH]c2ccccc12)N1CCc2c(nc(-c3ccc(F)cc3)[nH]c2=O)C1	i
Cc1cccc(C2c3cccn3-c3sc4c(c3CN2C(=O)Nc2ccc(F)cc2)CCCC4)c1 (stereo not drawn)	i
C[C@@H]1O[C@@H](O[C@H]2[C@H](O)[C@@H](O[C@@H]3O[C@H](CO)[C@H](O)[C@H](O)[C@H]3O)[C@H](O[C@H]3CC[C@@]4(C)C(CC[C@]5(C)C4CC=C4[C@@H]6CC(C)(C)CC[C@]6(C(=O)O[C@@H]6O[C@H](CO)[C@@H](O)[C@H](O)[C@H]6O)CC[C@]45C)C3(C)C)O[C@@H]2C(=O)O)[C@H](O)[C@H](O)[C@H]1O (stereo partly drawn)	i
CCc1ccccc1NC(=O)Cn1nc2n(C(C)C)c(=O)c3ccc(C(=O)NC(C)C)cc3n2c1=O	i
Cc1ccc(C)c(N2CCN(C(=O)CCc3nnc4n(CCC(C)C)c(=O)c5ccccc5n34)CC2)c1	i
CC(C)CCn1c(=O)c2ccccc2n2c(=O)n(Cc3ccccc3Cl)nc12	i
O=C(Cc1c[nH]c2ccccc12)NCCc1c[nH]c2ccc(Cl)cc12	i
O=C1Nc2ccccc2C12CN([S+](=O)([O-])c1ccccc1)C2	i
Cc1cccc(N2CCN(CC(=O)Nc3ccc4[nH]c(=O)[nH]c4c3)CC2C)c1 (stereo not drawn)	i
SMILES	Methyltransferases
C=C1CC2C(C)(CCC(=O)O)C(C(C)(C)O)CCC2(C)C2(C(=O)OC)C(=O)C(C)(O)C(=O)C12C (stereo not drawn)	i
Cc1cccc(-c2[nH]c(CNc3ccccc3F)nc2-c2ccc3ncnn3c2)n1	i
COc1c2c(c(C)c3c1C(=O)OC3)OC1(C)CC(O)C3(O)C(C)(C)OC(=O)CCC3(C)C1C2 (stereo not drawn)	i
CC(=O)N(C)C1(c2ccccc2)CCN(CCC[C@]2(c3ccc(Cl)c(Cl)c3)CCCN(C(=O)c3ccccc3)C2)CC1	+
COc1ccc(CNC(=O)c2cc3n(n2)CC(C)(C(=O)NC2CCCC2)N(C)C3=O)cc1OC (stereo not drawn)	i
Nc1nc(NCc2ccc(N3CCCC3=O)cc2)cc(C2CC(O)C2)n1 (stereo not drawn)	i
COc1ccc(CCN2C(=O)c3cc4ccccc4n3CC2(C)C(=O)NCc2ccccc2)cc1OC (stereo not drawn)	i
O=C(NCCCNc1nc(Nc2cccc(CN3CCOCC3)c2)ncc1C1CC1)C1CCC1	+
O=C(O)CNC(=O)C(CS)Cc1ccccc1 (stereo not drawn)	+
CC1(C(=O)NC2CCCCCC2)Cn2c(cc3occc32)C(=O)N1CCN1CCCCCC1 (stereo not drawn)	i
CCOC(=O)c1cc2n(n1)CC(C)(C(=O)NCc1ccc(C)cc1)N(C1CC1)C2=O (stereo not drawn)	i
COc1cc(C(O)CO)ccc1O (stereo not drawn)	i
CC(C)n1nc(CNC(=O)Cc2ccc(F)cc2)c2ccccc21	i
Cc1ccc([N+](=O)[O-])cc1S(=O)(=O)N(C)/N=C/c1cnc2ccc(Br)cn12	+
Cc1cccc(Cn2nc(C3CCCNC3)n(-c3ccccc3)c2=O)c1 (stereo not drawn)	i
COc1ccc(C(=O)NCCc2ncc(C)n2C2CC2)cn1	i
CCCn1c(=O)c2ccc(C(=O)NCC(C)C)cc2n2c(SCC(=O)c3ccc(C)cc3)nnc12	i
COc1ccc(Br)cc1CN1C(=O)c2ccc(-c3ccco3)n2CC1(C)C(=O)NCc1ccccc1 (stereo not drawn)	i
COc1ccc(NS(=O)(=O)c2cc3c(cc2C)n(C)c(=O)n3C)cc1OC	i
Cn1cc(-c2cnc(Nc3ccc(F)c(Cl)c3)c3c2CCO3)cn1	i
CN(C)CCN1C(=O)c2ccc(-c3ccco3)n2CC1(C)C(=O)NC1CCCCCC1 (stereo not drawn)	i
COc1ccc2cc3n(c2c1)CC(C)(C(=O)NC1CCCCC1)N(Cc1cccnc1)C3=O (stereo not drawn)	i
CCOC(=O)c1cc2n(n1)CC(C)(C(=O)NC1CCCCCC1)N(c1cc(C)cc(C)c1)C2=O (stereo not drawn)	i
CCN(CC)CCCNC(=O)CCc1nnc2n(Cc3ccc(Cl)cc3)c(=O)c3ccccc3n12	+
Cn1cc(-c2cnn3c(N)c(Br)c(C4CCCNC4)nc23)cn1 (stereo not drawn)	+
SMILES	Methyltransferases
Cc1ccsc1CCNC(=O)Cn1c(=O)oc2cc(S(=O)(=O)N3CCCC3)ccc21	+
O=C(NCc1ccccc1)c1ccc2c(=O)n(-c3cccc(C(F)(F)F)c3)c(=S)[nH]c2c1	i
CCOC(=O)c1cc2n(n1)CC(C)(C(=O)NC1CCCCC1)N(c1cc(Cl)ccc1OC)C2=O (stereo not drawn)	i
COc1cnc(-c2ccc(Cn3c(CC(C)(C)C(=O)O)c(SC(C)(C)C)c4cc(OC[C@@H]5Cc6ccccc6N5C(C)=O)ccc43)cc2)nc1	+
CC(C)(O)C(=O)N1CCN(c2ccc(C(F)(F)F)c(C3=C(c4c[nH]c5ccccc45)C(=O)NC3=O)c2)CC1	+
Cn1c(=O)n(C)c2cc(S(=O)(=O)N(Cc3ccco3)C(=O)c3cccnc3)ccc21	i
COc1ccc(-c2nc3cc(C(=O)NCC(C)C)ccc3o2)cn1	i
CCOc1ccc(C(=O)Cn2nc3n(CCc4ccccc4)c(=O)c4ccccc4n3c2=O)cc1	i
COc1ccc2c(c1)C(COCc1ccc(C(=O)O)cc1)=CC(C)(C)CO2	i
O=C(CCCc1nnc2n3nc(-c4ccccc4)nc3c3ccccc3n12)NCc1ccccc1	i
CCOc1ccccc1NC(=O)N1Cc2c(sc3c2CCN(C)C3)-n2cccc2C1CC (stereo not drawn)	i
